Source: PubChem BioAssay
HT1080 IDH1KD tx – kills HT-1080 cells with IDH1 knockdown; 360,000 tested, 2% active; HT-1080 IDH1 knockdown viability, ATP luminescence, 48 h; Potency, µM (doses to about 46.1 µM), without a hit: at the top dose activity, negative = toxicity, hits mostly cytotoxic;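 also: potency is read from the fitted curve at half-maximal effect; 0% = DMSO wells and -100% = cell-free medium wells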
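In this qHTS, HT-1080 cells depleted of IDH1 are exposed for 48 h at 37 °C to compound titrations. Toxicity is scored from CellTiter-Glo luminescence, with DMSO as full viability and medium alone as none.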
DT40 TDP1 CPT – growth inhibition of DT40 Tdp1-/-;hTDP1 cells with camptothecin (screen for TDP1 inhibitors); chicken DT40 Tdp1-/-;hTDP1 cells + 20 nM CPT, ATP luminescence, 48 h; Potency, µM (titrated, usually from 46.2 µM), for the others: at the top dose activity change, negative = growth inhibition, actives largely listed as inhibitors; 420,000 tested, 12% active; AID 686979; also: potency is read from the fitted curve at half-maximal effect; nearly all actives have a fitted effect of over 55% in size
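Chicken DT40 Tdp1-/- cells complemented with human TDP1, 400 cells/well, exposed to compounds plus 20 nM camptothecin for at least 48 h at 37 C; viability read as ATP content by CellTiter-Glo luminescence.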
HT1080NT lethal – kills 2HG-producing HT-1080-NT fibrosarcoma cells. Potency, µM (titrated, usually from 46.1 µM), inactives show at the highest dose activity, negative = less viability, hits mostly cytotoxic. HT-1080-NT fibrosarcoma viability, CellTiter-Glo ATP luminescence, 48 h. AID 686970. 360,000 tested, 1.6% active;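 also: NT is the 2HG producing partner of a matched IDH1 knockdown line; potency is read from the fitted curve at half-maximal effect; 0% = DMSO-treated cells and -100% = media-only wells without cells; nearly all actives have a fitted effect of over 55% in size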
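Luminescent CellTiter-Glo readout after 48 hours of compound exposure at 37 degrees C defined viability of HT-1080-NT cells. Activity was normalized to DMSO wells and cell-free media wells; concentration-response curves were fitted and assigned curve classes.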
IL-1B inflam inh – inflammasome signaling inhibition, IL-1 beta readout. activity change, % at 57.5 µM. THP-1 LPS/ATP IL-1B secretion, AlphaLISA, 16 h; active compounds read low. 360,000 tested, 4.7% active; in the data active = activity change below about -50%; inconclusive = mostly about -30% to -49%
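THP-1 cells pretreated 1 hr with compounds (up to 57.5 uM final), then stimulated with LPS (250 ng/mL final) plus ATP (1.25 mM final); secreted IL-1B measured by AlphaLISA after 16 hr, decreased signal indicating inhibition.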
DT40 TDP1 no CPT – qHTS for Inhibitors of human tyrosyl-DNA phosphodiesterase 1 (TDP1): qHTS in cells in absence of CPT; DT40 Tdp1-/- hTDP1 cells, no CPT, ATP luminescence, 48 h; Potency, µM (series often up to 46.2 µM), inactives show top-dose activity change, negative = growth inhibition, actives largely listed as inhibitors; 420,000 tested, 15% active; AID 686978, 2013; also: potency is read from the fitted curve at half-maximal effect; nearly all actives have a fitted effect of over 55% in size
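Stably hTDP1-transfected Tdp1-null chicken DT40 cells were treated with library compounds minus camptothecin and grown for at least 48 hr at 37 °C, after which cellular ATP was quantified by luminescence.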
12-LOX inh – ALOX12 (human) lipoxygenase inhibition; P18054; 580,000 tested, 1.1% active; purified 12hLO, xylenol orange hydroperoxide absorbance; Potency, µM (series often up to 108 µM), for inactives: at the highest dose activity change, negative = inhibition, hits mostly inhibitors; also: potency is read from the fitted curve at half-maximal effect
Target sequence (P18054 whole entry, looked up): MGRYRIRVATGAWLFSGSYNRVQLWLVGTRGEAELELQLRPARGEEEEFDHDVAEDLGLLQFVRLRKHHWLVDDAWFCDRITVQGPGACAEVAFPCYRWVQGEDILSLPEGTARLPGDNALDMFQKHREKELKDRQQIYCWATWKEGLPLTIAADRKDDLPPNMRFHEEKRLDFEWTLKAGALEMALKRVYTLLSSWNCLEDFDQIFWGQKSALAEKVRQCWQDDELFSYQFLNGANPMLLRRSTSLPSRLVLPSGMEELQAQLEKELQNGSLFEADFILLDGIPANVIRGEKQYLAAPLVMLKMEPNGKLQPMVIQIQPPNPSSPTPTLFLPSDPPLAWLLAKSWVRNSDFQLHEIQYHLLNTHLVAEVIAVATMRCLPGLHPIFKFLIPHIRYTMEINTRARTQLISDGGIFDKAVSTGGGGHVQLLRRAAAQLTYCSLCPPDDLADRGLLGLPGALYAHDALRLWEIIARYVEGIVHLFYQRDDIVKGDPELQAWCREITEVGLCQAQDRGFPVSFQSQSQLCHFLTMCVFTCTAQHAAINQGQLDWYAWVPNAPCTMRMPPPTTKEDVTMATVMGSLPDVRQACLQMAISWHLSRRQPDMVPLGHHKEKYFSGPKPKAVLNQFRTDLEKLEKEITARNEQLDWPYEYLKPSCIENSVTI
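Purified human 12hLO (150 nM final) in 25 mM Hepes, 0.01% Triton X-100, pH 7.0 was preincubated 15 min at room temperature with compound. Then 40 uM arachidonic acid was added, 30 min. Hydroperoxide was read by Fe-XO absorbance ratio 573/405 nm.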
* hit, by the source's call; i = inactive; ? = inconclusive; · = not tested or not shown; [ ] = another dose, or the depositor's remark. Many of the other results were omitted from the sample, so hits are more common in it than they were. Unless noted, calls follow the shape of the dose curve; as a rule, active = well fitted curve in the direction sought with a large enough effect; inconclusive = small, poorly fitted or top-dose-only effect, or another doubt; inactive = no such curve, though single readings can be large; an effect the other way counts as inactive or inconclusive. Unless noted, % is scaled to controls: 0 for no effect and ±100 for the full control effect.

SMILES	HT1080 IDH1KD tx	DT40 TDP1 CPT	HT1080NT lethal	IL-1B inflam inh	DT40 TDP1 no CPT	12-LOX inh
O=C1NCN(Cc2ccc(Cl)cc2)C12CCN(Cc1ccsc1)CC2	·	·	·	·	·	57.9%
COC(=O)c1sc(=S)n(-c2cccc(C)c2C)c1N	·	·	·	·	·	3.4%
Cc1noc([C@H]2CCN(C(=O)NCc3ccccc3)C[C@H]2NC(=O)C2CCOCC2)n1	·	·	·	·	·	51.4%
CCCCN(C)S(=O)(=O)c1cc2c(cc1Br)CCN2C(=O)C1CC1	-12.2%	4.11µM*	-1.0%	0.9	3.66µM*	6.9%
CNC(=S)NNC(=O)c1csc(C(C)C)c1	·	·	·	·	·	1.7%
C/C(=N\NC(=O)c1cc(C2CC2)nc2ccccc12)c1ccc(O)cc1O	4.61µM*	6.51µM*	?	147.1	5.17µM*	-4.4%
Cc1ccccc1Cn1c(CN2CCCC(C)C2)nc2c1c(=O)n(C)c(=O)n2C (stereo not drawn)	·	8.2µM*	·	·	5.8µM*	9.8%
Cc1ccc(NNC(=O)c2c(C)noc2C)cc1Cl	?	-1.0%	-13.5%	12.4	-22.4%	?
COc1ccc(NC(=O)c2cc[n+]([O-])cc2)cc1	·	·	·	·	·	33.4%
Cc1ccc(C(=O)N(Cc2nc3ccccc3c(=O)[nH]2)C2CCCC2)cc1	?	13µM*	-9.4%	-21.6	?	-30.3%
Cc1ccc(CNC(=O)C2CCN(S(=O)(=O)c3ccc4c(c3)CC(C)N4C(=O)C3CCC3)CC2)o1 (stereo not drawn)	-9.3%	?	-22.3%	-25.6	29.1µM*	0.0%
O=C(CCCN1C(=O)/C(=C\c2cccc(Br)c2)SC1=S)Nc1cccnc1	13µM*	?	16.4µM*	-51.0*	14.6µM*	-16.0%
Cc1ccccc1-n1ncc2c1NC(=O)CC21C(=O)Nc2cccc(Cl)c21 (stereo not drawn)	·	·	·	·	·	-26.4%
CCC(=O)Nc1c2c(nn1-c1cccc(Cl)c1)CSC2	11.5%	-10.4%	13.4%	3.3	0.731µM*	?
CC1(C)CC2CC(C)(CN2Cc2c(O)ccc3ccccc23)C1 (stereo not drawn)	-3.9%	?	-9.2%	-17.2	13µM*	?
COc1ccccc1N1CCN(/N=C/c2cccc(OC)c2O)CC1	7.0%	-17.5%	4.8%	-0.1	?	-2.0%
COCc1nc(C2CCCN(C(=O)c3ccncc3)C2)no1 (stereo not drawn)	·	·	·	·	·	19.4%
CC(=O)CSc1nc2cc3c(cc2cc1C#N)OCCO3	5.6%	14.6µM*	18.1%	-3.4	?	9.5%
CC(C)(C)C1CCc2nc(NC(=O)c3cccc(Cl)c3)sc2C1 (stereo not drawn)	·	?	·	·	23.1µM*	?
c1cc(-c2cc3c(ccn3Cc3ccncc3)c(N3CCOCC3)n2)c2[nH]ncc2c1	·	·	·	·	·	18.5%[176 µM]
COc1ccc(CCNCC2C(Oc3ccc(Cl)cc3)C(=O)N2c2ccccc2C)cc1OC (stereo not drawn)	?	?	?	-72.6*	23.1µM*	-6.4%
N#C/C(=C\c1ccc(N2CCOCC2)o1)C(=O)NCCc1ccccc1	-2.3%	?	-15.8%	-51.3*	?	?
CCc1ccc(C2=NN(CCC(=O)NC(C)CCc3ccccc3)C(=O)CC2)cc1 (stereo not drawn)	-13.2%	?	-16.7%	-52.3*	?	1.5%
Cc1cccc(CN2CCN(S(=O)(=O)c3c(C)noc3C)CC2)c1	·	·	·	·	·	0.4%
Cc1ccc(NC(=O)C2CCN(S(=O)(=O)c3ccc4c(c3)CC(C)N4C(=O)C3CCC3)CC2)nc1 (stereo not drawn)	?	16.4µM*	-25.8%	-81.1*	?	14.5%
SMILES	HT1080 IDH1KD tx	DT40 TDP1 CPT	HT1080NT lethal	IL-1B inflam inh	DT40 TDP1 no CPT	12-LOX inh
CC(C)c1ccc(-c2noc(SCC(=O)N3CCCCC3C)n2)cc1 (stereo not drawn)	·	?	·	·	14.6µM*	-11.4%
Cc1cc2ccccn2c1C(=O)c1ccc(NN)c([N+](=O)[O-])c1	?	16.4µM*	?	?	?	?
COc1ccc(CN(C)C(=O)C2CC(=O)N(c3ccc4c(c3)OCCO4)C2)c(OC)c1 (stereo not drawn)	-2.3%	20.6µM*	-2.4%	-10.5	16.4µM*	6.5%
O=C(Cn1nc2n(c1=O)CCCCC2)NCCC1=CCCCC1	·	·	·	·	·	-2.4%
O=C(N/N=C/c1sc(N2CCOCC2)nc1-c1ccccc1)c1ccc(O)cc1	-25.7%	?	-19.5%	-20.0	?	1.7%
CCOC(=O)[C@H]1[C@H]2COc3ccc(Cl)cc3[C@@H]2N2C(=O)c3cc(Br)ccc3NC(=O)[C@@]12C	-8.6%	16.4µM*	-7.8%	?	20.6µM*	?
COC(=O)c1ccc(N=NN2CCCCCC2)cc1	-1.0%	0.6%	-6.4%	-63.4*	2.1%	-2.4%
COc1ccc(-c2csc(C(O)c3ccc(F)c(F)c3)n2)cc1 (stereo not drawn)	?	18.4µM*	-17.5%	6.0	13µM*	?
COC(=O)[C@H]1C[C@@]2(O)CN(S(=O)(=O)c3ccc(C)cc3)C[C@@]2(OC(=O)Nc2c(C)noc2C)C[C@H]1C(=O)OC	-0.7%	-1.3%	1.9%	-6.3	-15.4%	-1.5%
CCOC(=O)N1CCN(Cc2nc3c(c(=O)[nH]c(=O)n3C)n2Cc2c(F)cccc2Cl)CC1	·	·	·	·	·	31.5%
Cc1ccccc1C(=O)NCc1ccco1	·	·	·	·	·	5.9%
CN(C)c1ccc(N=Nc2ccc(C(=O)O)cc2)cc1	1.7%	0.0%	3.9%	30.8	2.5%	-18.7%
O=C(c1cccs1)N(Cc1cccnc1)c1nc2c(Cl)cccc2s1	·	-21.3%	·	·	?	-11.4%
Cc1cc(=O)[nH]c2ccc(Cl)cc12	2.3%	0.0%	3.7%	37.6	-10.1%	14.9%[57.4 µM]
Nc1nonc1-c1nc2ccccc2n1Cc1cccc(Cl)c1	·	-5.9%	·	·	9.5%	-23.4%
Cc1cccc(OC(=O)c2ccccc2I)c1C	·	·	·	·	·	-37.6%
